Results: PubChem BioAssay AID588497 (NMMLSC, 2011)
Among all 360,000 compounds or so, about 780 (0.22%) were called active. Roughly 4% stayed inconclusive and do not appear here. What follows is part of a selection rich in actives, with near analogues and random picks from the rest. A number with no mark means an inactive call. No stated cut-off is given here; in the data, active means inhibition above about 35% (passing the limit was not always enough); inconclusive means no clear call, values can overlap the other calls.

Each compound was assayed on Botulinum neurotoxin type F light chain protease (Clostridium botulinum) (assay: BoNT/F light chain protease inhibitors, primary screen, biochemical, flow cytometry, MLPCN library (AID 588497; further: plate controls were buffer without enzyme for full effect and enzyme alone for no effect)). Settings: Multiplex microsphere protease cleavage assay, at 10 µM, stronger effect = higher value.

Compound | inhibition
Fc1cccc(Cc2c(-c3ccc(Cl)cc3)nc3ccc(Cl)cn23)c1 | -6%
O=C(c1snnc1-c1ccccc1)N1CCOCC1 | -9%
CN(Cc1ccccc1F)c1cc2c(c3c1ccn3C)C1CCC2O1 (configuration not stated) | 3.2%
CC(=O)Nc1cncc(-c2ccccc2CO)n1 | -2.7%
CCOCCn1c(-c2ccccc2)nc2ccccc21 | 65.4% (active)
Cc1ccc(NS(=O)(=O)c2cc3c(cc2Br)NC(=O)CO3)cc1C | 0.3%
O=C(Nc1nnc(CCc2ccccc2)s1)C1CCCO1 (configuration not stated) | 37% (active)
CCCc1c(-c2ccccc2F)ncn1Cc1ccccc1OC | -10.4%
CC(NCC(=O)Nc1cc(Cl)cc(Cl)c1)c1ccccc1 (configuration not stated) | 2.2%
CN1CCN(c2ccc(NC(=O)c3cc(Cl)c4c(c3)OCCO4)cc2)CC1 | -0.9%
Nc1nc2c(Br)ccc(Br)c2cc1C(=O)NCCc1ccccc1 | -1%
Cc1ccc2nc(-c3ccco3)c(Cc3cccc(Cl)c3)n2c1 | 0%
CC(=O)Oc1ccc(NC(=O)CCC2CCCCC2)c(C(=O)O)c1 | 37.7% (active)
COc1ccc(Cl)cc1-c1cc(C(=O)Nc2cc(OC)c(OC)c(OC)c2)[nH]n1 | -0.6%
COc1cccc(CNc2nc(NCc3ccccc3OC)nc3ccsc23)c1 | -10.7%
CC(=O)c1cccc(-c2cnc3c(NC=O)cc(-c4ccccc4Oc4ccccc4)cn23)c1 | -5.9%
CCc1nc2c(OCCC3CCCCC3)cccn2c1N(C)C(=O)c1ccco1 | 1.8%
FC(F)(F)Oc1ccccc1C(c1nnnn1C1CCCCC1)N1CCN(C/C=C/c2ccccc2)CC1 (configuration not stated) | -16.7%
CC(C)C[C@H]1CNC(=O)C(=O)N1C[C@H]1CCCN1C[C@H](Cc1ccc(O)cc1)N1C[C@H](CC(C)C)N(CC2CCCCCC2)C(=O)C1=O | -9.5%
CCCCc1c(-c2ccc(Br)cc2)ncn1CCc1ccccc1OC | -3.2%
CCOc1ccc(CNC(=O)C2CCCN(c3nnc(C)c4c(C)n(-c5ccccc5)nc34)C2)cc1 (configuration not stated) | 10.7%
Cc1cc(-n2nc(C)cc2C)n2ncc(-c3ccccc3)c2n1 | 5.4%
O=C(NCCc1ccc(Cl)cc1)C1CCCN1C(=O)NCc1ccccc1 (configuration not stated) | -20.3%

Compound | inhibition
CC1(Oc2ccccc2-c2ccno2)CCN(Cc2ccc(-c3ccccc3)o2)C1 (configuration not stated) | -11.5%
CCC/C(C)=N\Nc1nc2c(c(=O)n(C)c(=O)n2C)n1C | 46.4% (active)
Oc1cccc2cc(-c3ccncc3)cnc12 | -5.1%
Cc1ccc(C(=O)COc2cccc(NC(=O)c3ccco3)c2)cc1 | 44.6% (active)
CC(C)N(CC#CCC1(O)c2ccccc2-c2ccccc21)C(C)C | 37.1% (active)
CN(C)C(=O)c1cccc(-c2cnc3sc(NCc4ccc5c(c4)OCO5)nn23)c1 | -7.5%
CC1(C(=O)NCc2ccc(F)c(F)c2)Cc2c(-c3ccc4c(c3)OCO4)ccnc2O1 (configuration not stated) | -7.8%
CCc1nc2ccc(C(=O)Nc3cccc(OC)c3)cn2c1N(CCC(C)C)CCN(C)C | 3%
O=C(COC(=O)c1ccccc1)Nc1ccc(Cl)cc1C(=O)c1ccccc1 | -15.4%
CC(C)Cc1nnc(NC(=O)CCC(=O)Nc2ccc3cn[nH]c3c2)s1 | 43.7% (active)
Cc1ccc2nc(-c3ccccc3)c(CC3CCCCC3)n2c1 | -7.4%
NCCCNC(=S)NCCCN(Cc1ccc(Cl)cc1)c1ccc(Br)cn1 | -47.9%
CN(C(=O)C1CCOC1)c1nnc(-c2cccnc2)s1 (configuration not stated) | 6.9%
O=C(CCC(=O)N1CCN(S(=O)(=O)c2ccccc2)CC1)NC1CCCc2ccccc21 (configuration not stated) | 7.9%
O=C(CN1CCN(c2ccccc2O)CC1)NC(=O)NCc1ccccc1 | 69.8% (active)
OC(c1ccccc1)c1nc(/C=C/c2ccc(C(F)(F)F)cc2)cs1 (configuration not stated) | -10.4%
CCOC(=O)C(C)n1cnc2c(nnn2-c2cccc(OC)c2)c1=O (configuration not stated) | 18.5%
COc1ccc(-c2cc3nc(NCCOc4ccccc4)ccn3n2)cc1 | -7%
O=S(=O)(NC1CCCCC1N1CCCCC1)c1ccc(Cl)cc1 (configuration not stated) | 24.7%
Clc1nc(NC2CCCC2)nc(N2CCOCC2)n1 | 53.9% (active)
CN1CCN(c2ccc(NC(=O)c3ccccc3)cc2)CC1 | 38.8% (active)
COC(=O)c1sccc1NC(=O)CCC1CCCC1 | 1.8%
Cc1cc(=O)oc2c3c(cc(OCC(=O)NCC(O)c4ccccc4)c12)OC(C)(C)CC3 (configuration not stated) | -2%

Compound | inhibition
CC(C)Cc1nnc(NC(=O)CCNC(=O)c2ccccc2Cl)s1 | -5.1%
CN(Cc1cn(Cc2ccc(C(F)(F)F)cc2)nn1)C1CN(Cc2cn(Cc3ccc(C(F)(F)F)cc3)nn2)S(=O)(=O)C1 (configuration not stated) | -10.7%
C=CCN(CC=C)S(=O)(=O)c1ccc(C(=O)Nc2nc3c(s2)CCc2ccccc2-3)cc1 | -8.2%
COc1ccc(CN2C3CCCC2CC(NC(=O)c2cccc(F)c2)C3)cc1 (configuration not stated) | -2.5%
O=C(Nc1nnc(SCc2c(Cl)cccc2Cl)s1)C1CCCO1 (configuration not stated) | -21.4%
NNC(=O)CNC(c1ccccc1)c1cc(Cl)ccc1NC(=O)c1ccccc1 (configuration not stated) | 43.2% (active)
NC(c1csc(NC(=O)Nc2ccccc2Oc2ccccc2)n1)c1ccccc1Cl (configuration not stated) | -12.1%
CCOc1ccc(NC(=O)CC(Cc2ccc(Cl)cc2)C(=O)O)cc1 (configuration not stated) | 42.9% (active)
CCCc1nc2c3ccccc3ccn2c1Cc1ccccc1C(F)(F)F | 1%
O=C(CNC(=O)c1ccccc1F)c1ccc(Br)cc1 | -24.7%
COC(=O)[C@]12CCCCC=C1N(CCC1=CCCCC1)C(=O)[C@H](CC(=O)NCC1CCCCC1)C2 | 5.5%
COc1ccccc1N1CCN(CC(=O)NC(=O)NCc2ccco2)CC1 | -6.6%
CCCCCn1nnnc1-c1nc2cc3ccccc3cc2[nH]c1=O | 4.1%
O=C1Nc2ccccc2NC(c2ccc3c(c2)OCO3)=C1N(Cc1ccc(F)cc1)C(=O)c1ccco1 | -0.6%
COc1ccccc1NC(=O)C1CCCN(c2cc(C)nc3ncnn23)C1 (configuration not stated) | 4.8%
COC(=O)CNc1nc(Cl)nc(N2CCC(C)CC2)n1 | -7.3%
CC(O)c1nc2c(c(=O)n(C)c(=O)n2C)n1C (configuration not stated) | 7.6%
CCc1c(C)nc(N2CCN(Cc3ccccc3)CC2)[nH]c1=O | 6.6%
Cc1cccc(C)c1NC(=S)N1CCCCCC1 | 4.7%
CCn1cc(C(=O)NCC2COc3ccccc3O2)c2cc(OC)c(OC)cc2c1=O (configuration not stated) | -4.2%
CC(=O)Nc1ccc(CNc2nc(NCCN(C)C)nc3cc(-c4ccccc4)sc23)cc1 | -18.9%
COc1ccc(CNC(=O)CN(c2ccc(OC)c(Cl)c2)S(=O)(=O)c2ccc(C)cc2)cc1 | -6.9%
Cc1nn(C)c(C)c1Sc1ccccc1N | -4.3%

Compound | inhibition
CN(C)C1CN(Cc2cn(Cc3ccccc3)nn2)S(=O)(=O)C1 (configuration not stated) | -1.7%
Cc1c(NC(=O)c2cccnc2)c(=O)n(-c2ccccc2)n1C | 58.9% (active)
CCCCCc1c(C)nc(N2CCN(Cc3ccc4c(c3)OCO4)CC2)[nH]c1=O | 39.2% (active)
CC(=O)c1ccc(-c2cnc3c(NC=O)cc(-c4cccc(NS(C)(=O)=O)c4)cn23)cc1 | 3%
O=C(NC(c1ccc(Cl)cc1)c1cnccn1)C1CCN(Cc2ccc(Cl)cc2)CC1 (configuration not stated) | -2.2%
CC1(C)CC(=O)C=C(N2CCOCC2)C1 | -0.6%
CCn1cc(C(=O)N2CCN(C3CCCCC3)CC2)c2cc(OC)c(OC)cc2c1=O | 35% (active)
CC(C)Cc1nnc(NC(=O)CN2C(=O)NC3(CCCCC3)C2=O)s1 | 7.7%
CN(C)c1ccc(C=C2C(=O)OC3(CCCC3)OC2=O)cc1 | 6.6%
Cc1cc(Cl)ccc1-c1nc(NCCN(C)C)nc2ccsc12 | -4.9%
Cc1ccc(CNC(=O)C2CCCN2C(=O)NCc2ccccc2)cc1 (configuration not stated) | 5.7%
Cc1cccc(-c2cnc(C(O)c3ccc4ccccc4c3)[nH]2)c1 (configuration not stated) | -3.1%
COc1ccc(-c2coc3c(C(=O)NC(C)C)cccc23)c(C)c1 | -5.4%
CC(=O)Nc1cccc(-c2ccnc3c2CC(C)(C(=O)NCc2ccccc2)O3)c1 (configuration not stated) | -1.6%
C=CCC[C@@H](CCCCC)OC(=O)/C=C/[C@@H](O)[C@H](O)C[C@H](O)CC=C | 4.2%
COc1ccc(C(c2nnnn2C2CCCC2)N2CCN(C/C=C/c3ccccc3)CC2)cc1 (configuration not stated) | -6.6%
Cn1c(=O)c2c(nc(NCc3ccccc3)n2CC(N)=O)n(C)c1=O | -8.9%
Cc1cccc(C)c1Cn1c(C)c(C(=O)NCc2cccc(Cl)c2)sc1=O | -3.1%
CN1CCN(CC#CCC2(O)c3ccccc3-c3ccccc32)CC1 | -6.9%
CN(C(=O)c1ccccn1)c1nnc(-c2ccccn2)s1 | 40.4% (active)
Cc1cc(O)c(C(=O)/C=C/c2c(F)c(F)c(F)c(F)c2F)c(=O)o1 | 39.9% (active)
C/C(=N\NC(=O)c1ccccc1F)c1ccccn1 | -0.7%
CCOc1ccc(CCN2C(=S)N([C@@H](CC(C)C)CN3CCC[C@@H]3CN3C(=S)NC[C@@H]3Cc3ccc(O)cc3)C[C@@H]2CC(C)C)cc1 | -7.7%
